The sample as a whole holds a higher share of hits than the screen did.
Pf Dd2 inh – inhibitors of Plasmodium falciparum Dd2 growth; Potency, µM (highest dose often 28.9 µM), for inactives: top-dose activity, negative = inhibition, actives largely listed as inhibitors; actives 4.3% (n = 120,000); P. falciparum Dd2 growth, SYBR Green, 72 h; active = well fitted inhibition curve with a large enough effect;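 note: plate controls were DMSO vehicle for no effect and reference drug for full effect; nearly all actives have a fitted effect of over 65% in size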
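Readout: SYBR Green fluorescence, 485 nm excitation, 535 nm emission, after ~16 h lysis at 37C. Before that, Dd2-infected red cells (2.5% hematocrit) grew 72 h with compound, 29 uM top final concentration.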
Active calls of the source: *; i = inactive; ! = not active in a repeat; [ ] = dose if it differs, or a comment. Potency is the fitted concentration of half-maximal effect.

SMILES	Pf Dd2 inh
Cc1ccccc1N1Cc2c(NCCc3ccccc3F)ncnc2N(C)CC1=O	i
COc1ccc(OC)c(CCNC(=O)c2csc3c2CCCCC3)c1	5%
COc1ccc(-c2cc(N3CCC(NC(=O)COc4ccc(F)cc4)CC3)n[nH]2)cc1	-10%
CC(=O)c1ccc(NC(=O)N[C@H]2C[C@@](O)(C(=O)N[C@H](CC(C)C)C(N)=O)C[C@@H](O)[C@@H]2O)cc1	4%
CC(C)CNC(=O)Nc1cccc(-c2ccc(N3CCC(C)CC3)nn2)c1	-16%
CCOc1ccccc1CNC(=O)c1noc(-c2ccc3c(c2)OCO3)n1	-2%
NC1CC(c2nnc(COc3ccc4c(c3)CCNCC4)n2C2CC2)C1 (stereo not given)	10µM*!
CCNC(=O)[C@@H]1C[C@H](NC(=O)c2scnc2C)CN1Cc1nc(C)no1	0%
COc1ccc(OC)c(CN2CCC3(CC2)OC(=O)N(Cc2ccccc2C#N)C3(C)c2ccccc2)c1 (stereo not given)	-25%
Cc1ccc(C2NC(=O)N(CC(=O)Nc3ccccc3F)C3=C2C(=O)OC3)cc1 (stereo not given)	i
CCc1cccc(NC(=O)c2oc3ccc4c(c3c2C)C(=O)CC(C)(C)O4)c1	10µM*
CCC(C)Cc1nccc(C2(c3ccccc3Cl)CCNCC2)n1 (stereo not given)	4.5µM*
COc1ccc(CN2CCNC(=O)C2CC(=O)NCc2ccco2)c(F)c1 (stereo not given)	6%
COc1ccc(-c2noc(-c3cccn3CC(=O)NC3CCCC3)n2)cc1F	i
O=C(CCCc1ccccc1)N1CCC(C2CCNC2)CC1 (stereo not given)	-13%
N#Cc1cccc(CN2CCCC(c3nc(-c4cccnc4)no3)CCNC(=O)CC2)c1 (stereo not given)	5µM*
CC(C)C1=NOC2(CCN(Cc3cccc(C(F)(F)F)c3)CC2)C1	-24%[44.1 µM]
COc1cccc(CNC(=O)[C@@H]2C[C@@H](O)CN2C2CCN(C(=O)c3ccc(OC)nc3OC)CC2)c1	i
O=C1C(N2CCN(S(=O)(=O)Cc3ccc(Cl)cc3)CC2)CCN1Cc1cccnc1 (stereo not given)	-5%
CCCN1C(=O)c2[nH]nc(-c3cccc(OC)c3)c2C1c1ccccn1 (stereo not given)	-5%
COCCNC(=O)[C@H]1C[C@H](Oc2cccnc2)CN1C(=O)Nc1cccc(F)c1	7%
CCOc1ccc(C(=O)c2cn(CC(=O)Nc3ccc(OC)cc3)c3cc4c(cc3c2=O)OCCO4)cc1	25%
Oc1cccc(Nc2nc(-c3ccccc3)nc3ccccc23)c1	-1%
O=C(NCCc1ccccc1)c1ccc(CSc2nc3ccncc3n2Cc2ccccc2F)cc1	7.1µM*
COC(=O)c1ccc(Cl)cc1NC(=O)N1CCC(CN2CCCC2)CC1	-1%
SMILES	Pf Dd2 inh
CC(C)CCNC(=O)c1nn(C)c2c1CSc1ccccc1-2	-20%
Cc1ccc(NC(=O)Cn2cc(C(=O)c3ccco3)c3ccccc32)cc1C	8.9µM*
Cc1cn2nnc(C(=O)NCc3ccc4c(c3)OCO4)c2c(=O)[nH]1	6.3µM*
CN1CCc2nc3sc(C(=O)Nc4cccc(C#N)c4)c(N)c3cc2C1	-23%
Cc1cc(C)n(CCC(=O)NC2CCCN(c3cc(-c4ccc(Cl)cc4)[nH]n3)C2)n1 (stereo not given)	i
O=C(CCCCCn1c(=O)[nH]c2ccccc2c1=O)NCc1ccc(Cl)cc1	i
CCc1ccc2nc(N3CCN(C(=O)C4CC4)CC3)sc2c1	i
O=S(=O)(c1cccnc1)N1CCC(N2CC(OCC3CC3)C23CCOCC3)CC1 (stereo not given)	i
CCOc1ccc(NCc2cccn2-c2nnc(N3CCC(C(=O)NC(C)c4ccccc4)CC3)s2)cc1 (stereo not given)	i
COc1ccc(-c2nc3c(c(=O)[nH]2)CCN(C(=O)c2nccc4ccccc24)C3)cc1	5µM*
Cc1nn(-c2ccccc2)c(Oc2ccc(F)cc2F)c1CCC(=O)NC(C)C	-17%
CCc1ccc(NC(=O)c2c(OC)cc(=O)n3c2CCCC3)cc1	i
O=C(CN1C(=O)C(c2ccccc2)=NC12CCCC2)Nc1ccc(C(F)(F)F)cc1	-6%
COc1ccc(C(=O)NC(C(=O)N2CCCC2)C2CCN(C(=O)c3ccccc3)CC2)cc1 (stereo not given)	-22%
COc1ccc2nc3n(c2c1)[C@@H](CNC1CCN(C)CC1)COC3	13%[44.1 µM]
COc1ccc(CN2C[C@H]3CN(Cc4cccc(OC(F)(F)F)c4)CCN3C2=O)cc1	i
O=C(Cn1cc(C(=O)c2ccco2)c2ccccc21)Nc1ccccc1Cl	-27%
CCN(C(=O)CSc1nc2ccccc2nc1Cc1ccccc1OC)c1ccccc1	-11%
O=C(N[C@H]1CCN2C(=O)c3ccc(Cl)cc3NC(=O)[C@H]12)c1cccs1	-18%[44.1 µM]
CCOC(=O)C[C@@H]1C[C@@H](C(C)C)[C@H](CNC(=O)c2cccnc2)C=C1C	i
Cc1noc(C)c1[S+](=O)([O-])N1CCn2cc(C(=O)NCc3ccc(Cl)nc3)nc2C1	-11%
CN(Cc1cccc(O)c1)C(=O)[C@H]1C[C@@H](C(=O)O)N(C)[C@H]1c1ccccc1F	-2%
COCc1nc(C2CCN(C(=O)C3CC3)C2)no1 (stereo not given)	-3%
CCC1(N2CCN(C(=O)c3ccc(Cl)s3)CC2)CCN(S(C)(=O)=O)C1 (stereo not given)	-26%
CN1CCN(C(=O)[C@@H]2CCC[C@@H](NC(=O)NC3CCCC3)CN(C)C(=O)C2)CC1	27%[44.1 µM]
SMILES	Pf Dd2 inh
COc1ccc(-c2c(C)c3ccc(O)c(CN4CCCCC4C)c3oc2=O)cc1OC (stereo not given)	11µM*
CN1C[C@@H](CO)[C@H](NC(=O)c2ccccc2)C1	11%
CNCCN1C(=O)CC[C@H]2CN(c3nccc(C(F)(F)F)n3)CC[C@H]21	-23%
CN1C(=O)CC[C@]2(C(=O)N3CCN(c4ccc(F)cc4)CC3)CCCC[C@@H]12	-3%
Cc1cccc(OCC2(CNC(=O)NC(C)C)C[C@@H](O)[C@@H](O)C2)n1 (stereo not given in full)	29%[44.1 µM]
Fc1ccc2c(c1)nc1n2[C@@H](CNC2CCOCC2)COC1	-19%[44.1 µM]
CCOC(=O)c1sc(NC(=O)c2cc3nc(-c4ccc(Br)cc4)cc(C(F)(F)F)n3n2)c(C(=O)OCC)c1C	39%
Cn1ncc(N2CCCC(CC(=O)NC3CCCCC3)C2)cc1=O (stereo not given)	23%
CC(=O)N1CCC(Cc2ncc(C)n2Cc2ccccc2)C1 (stereo not given)	-13%
Cc1noc(C2CCCCCN2C(=O)c2ccoc2)n1 (stereo not given)	27%
C#CCNC(=O)[C@@H]1Cc2cn(Cc3nccn3C)c3cccc(c23)[C@H](CC(C)C)N1	10µM*
O=C(NC1CC1)c1ccccc1OC1CN(Cc2ccc(F)cc2)C1	-20%
CCN(CC)C(=O)C(NC(=O)c1ccc(C)cc1)C1CCN(C(=O)c2cccc(OC)c2)CC1 (stereo not given)	4.5µM*
COc1ccc(NC(=O)c2cc(NC(=O)C3CCC3)cc3nc(C)ccc23)cc1	i
OC[C@@H]1CNC[C@H]1C1CCN(C2CCOCC2)CC1	18%
CC1=C[C@@H](CNC(=O)C2CC2)[C@H](C(C)C)C[C@H]1Cc1nc2ccncc2[nH]1	-19%[44.1 µM]
CCCNC(=O)C1COC2(CCN(C(=O)c3ccc(OC)cc3)CC2)N1C(=O)c1ccc(OC)cc1 (stereo not given)	-4%
COc1ccccc1N1CCN(C(=O)c2ccc(Nc3nc4ccccc4n4nnnc34)cc2)CC1	10µM*
CCc1c(C)sc2c1CCN(Cc1cccc(OC)c1)C2c1ccccc1 (stereo not given)	7.9µM*
O=C(c1ccncc1)N1CC2CCC(C1)N2Cc1cccc(-c2ccc(F)cc2F)c1	-9%
CCN1C(=O)Cc2cc(C(=O)NCCC(C)C)ccc21	i
COc1ccc(CNC(=O)CCn2ccn3nc4c(c3c2=O)CCCC4)cc1	-30%
Cc1ccc(-c2cccc(CN3CCCC(c4nc5ccc(C)cc5c(=O)[nH]4)C3)c2)c(C)c1 (stereo not given)	7.9µM*!

Assay outcomes: PubChem, National Center for Advancing Translational Sciences (NCATS)
